# Assay results as given in PubChem BioAssay (NCATS).
# Results filed as inconclusive are left out. A call without a number means that no potency is given here. Activity calls are given as the source filed them. Unless noted, calls follow the shape of the dose curve; as a rule, active = well fitted curve in the direction sought with a large enough effect; inconclusive = small, poorly fitted or top-dose-only effect, or another doubt; inactive = no such curve, though single readings can be large; an effect the other way counts as inactive or inconclusive.
# Tests used:
# [1] = qHTS assay for measurement of the activity of small molecule inhibitors on Zika virus induced Caspase-3 activity in human iPSC derived neural progenitor cells (hNPCs) (AID 1224857); also: nearly all actives have a fitted effect of over 65% in size
# In short: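 Caspase-3/7 induction by a 6-hour ZIKV infection was quantified with a luminescent Caspase-Glo 3/7 reagent incubated 30 minutes at room temperature. Compounds were preincubated with hNPCs for 1 hour; inhibition was calculated against uninfected and infected control wells.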
# [2] = qHTS assay to identify small molecule inhibitors of chordoma cells - UCH-1 (AID 1259355); also: nearly all actives have a fitted effect of over 55% in size
# In short: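 Screening used approved and investigational drugs in 15-point titration against 800 seeded cells per well. A fixed combination of auranofin with camptothecin, doxorubicin, rubitecan and topotecan followed compound addition, and growth was scored by CellTiter-Glo after 48hr.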
# [3] = qHTS assay to identify small molecule inhibitors of chordoma cells - UCH-2 (AID 1259356)
# [4] = P-glycoprotein substrates identified in KB-8-5-11 adenocarcinoma cell line, qHTS therapeutic library screen (AID 1346987); details: outcome: dose series up to 44.5 µM; also: nearly all actives have a fitted effect of over 65% in size
# In short: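 Compounds are pinned in dose-response onto KB-8-5-11 cells (500 cells/well, colchicine-free medium) and left 72 h at 37 degree C. CellTiter-Glo luminescence then yields AC50 values.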
# [5] = NS1 protein of Zika virus - qHTS assay to identify small molecule inhibitors in human HEK 293 cells (AID 1347053); also: nearly all actives have a fitted effect of over 55% in size
# In short: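 Readout was TR-FRET using paired anti-NS1 antibodies after 24 h infection of HEK 293 cells with ZIKV MR766 (MOI = 0.5). Compound preceded virus by 1 h; reduced signal reflects lower NS1 expression.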
# [6] = qHTS of pediatric cancer cell lines to identify multiple opportunities for drug repurposing: Primary screen for DAOY cells (AID 1347090); also: nearly all actives have a fitted effect of over 55% in size
# In short: (§1)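 Viability measured as metabolically active cells via CellTiter-Glo luminescence following 48 hours of compound exposure, 11-point dilutions in confirmatory testing. 500-1,000 cells/well plated 5 hours before dosing; controls were DMSO and 2.3 µM bortezomib.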
# [7] = qHTS of pediatric cancer cell lines to identify multiple opportunities for drug repurposing: Primary screen for SJ-GBM2 cells (AID 1347091)
# In short: as §1
# [8] = qHTS of pediatric cancer cell lines to identify multiple opportunities for drug repurposing: Primary screen for A673 cells (AID 1347092); also: nearly all actives have a fitted effect of over 45% in size
# In short: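 48 h compound exposure, A673, 500-1,000 cells/well, 37 degrees C/5% CO2. MIPE: 11-point, 0.78 nM-46 µM; NPC: 8-point, 0.59 nM-46 µM (final). Readout CellTiter-Glo luminescence after 15 min RT.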
# [9] = qHTS of pediatric cancer cell lines to identify multiple opportunities for drug repurposing: Primary screen for SK-N-MC cells (AID 1347093)
# In short: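 Metabolically active cells were quantified by ATP-dependent luminescence (CellTiter-Glo, 15 min at room temperature) following 48 h treatment. Cells had been plated at 500-1,000 per well and settled for 5 h beforehand.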
# [10] = qHTS of pediatric cancer cell lines to identify multiple opportunities for drug repurposing: Primary screen for BT-37 cells (AID 1347094)
# In short: (§2)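 Viability was measured as metabolically active cells after 48 hours of treatment, read by CellTiter-Glo luminescence. Compounds were tested at multiple final concentrations, giving concentration-response curves.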
# [11] = qHTS of pediatric cancer cell lines to identify multiple opportunities for drug repurposing: Primary screen for NB-EBc1 cells (AID 1347095)
# In short: as §2
# [12] = qHTS of pediatric cancer cell lines to identify multiple opportunities for drug repurposing: Primary screen for U-2 OS cells (AID 1347096); also: nearly all actives have a fitted effect of over 50% in size
# In short: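 Viability after 48 h compound treatment at 37C, 500-1,000 cells/well, read as ATP luminescence with CellTiter-Glo. Primary screens used 11-point (MIPE, 0.78 nM-46 µM) or 8-point (NPC, 0.59 nM-46 µM) final concentrations; follow-up screens used 11-point dilutions.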
# [13] = qHTS of pediatric cancer cell lines to identify multiple opportunities for drug repurposing: Primary screen for Saos-2 cells (AID 1347097); also: nearly all actives have a fitted effect of over 40% in size
# In short: as §2
# [14] = qHTS of pediatric cancer cell lines to identify multiple opportunities for drug repurposing: Primary screen for SK-N-SH cells (AID 1347098);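 also: DMSO served as neutral control and bortezomib at 2.3 µM as positive control; nearly all actives have a fitted effect of over 65% in size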
# In short: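 Cells (500-1,000/well) rested 5 h, then received compounds for 48 h; metabolically active cells were measured by CellTiter-Glo luminescence. Final concentrations spanned up to 46 µM (MIPE, 11-point) or 0.59 nM-46 µM (NPC, 8-point) in primary screens, 11-point in follow-ups.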
# [15] = qHTS profiling of the MIPE4 collection as inhibitors of Plasmodium falciparum (DD2) proliferation (AID 743345; call rule not given here); details: P. falciparum Dd2 in erythrocytes, SYBR Green DNA, 72 h; at 9.64 µM (top of the series) unless noted
# In short: (§3)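 Parasite DNA was quantified by SYBR Green I fluorescence (ex 485, em 535 nm) after overnight lysis in saponin/Triton buffer at room temperature. Cultures at 0.3% parasitemia and 2.5% hematocrit were first exposed to compound for 72 h at 37 C; signals were normalised to artemisinin (0.29 uM) and vehicle wells.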
# [16] = qHTS profiling of the MIPE4 collection as inhibitors of Plasmodium falciparum (DD2) proliferation (Rep 2) (AID 743346; call rule not given here); details: P. falciparum Dd2 in erythrocytes, SYBR Green DNA, 72 h; at 9.64 µM (top of the series) unless noted
# In short: as §3
# [17] = qHTS profiling of the MIPE4 collection as inhibitors of Plasmodium falciparum (HB3) proliferation (AID 743347; call rule not given here); details: P. falciparum HB3 in erythrocytes, SYBR Green DNA, 72 h; at 9.64 µM (top of the series) unless noted
# In short: as §3
# [18] = qHTS of pediatric cancer cell lines to identify multiple opportunities for drug repurposing: Primary screen for TC32 cells (AID 1347089); also: nearly all actives have a fitted effect of over 60% in size
# In short: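 In the primary qHTS, MIPE compounds were tested at 11 concentrations (0.78 nM to 46 µM) and NPC compounds at 8 (0.59 nM to 46 µM) on TC32 cells for 48 h. CellTiter-Glo luminescence gave viability.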
smiles,measurement,setting,value
c1ccc2[nH]ccc2c1,outcome,[1],inactive
same,outcome,[2],inactive
same,outcome,[3],inactive
same,outcome,[4],inactive
same,outcome,[5],inactive
same,outcome,[6],inactive
same,outcome,[7],inactive
same,outcome,[8],inactive
same,Potency,[9],inactive
same,outcome,[10],inactive
same,outcome,[11],inactive
same,outcome,[12],inactive
same,outcome,[13],inactive
same,outcome,[14],inactive
CCCCCCCCCCOc1cc2c(=O)c(C(=O)OCC)c[nH]c2cc1OCC,"parasite growth remaining, % of DMSO control (lower = more inhibition)",[15],7.98% [at 28.5 µM]
same,"parasite growth, % of control (lower = inhibition)",[16],14.5% [at 28.5 µM]
same,"growth, % of control",[17],3.33% [at 28.5 µM]
same,"activity change, negative = inhibition",[1],9.1% [at 4.53 µM] (inactive)
same,outcome,[2],inactive
same,"activity change, negative = inhibition",[5],-16.6% [at 4.81 µM] (inactive)
same,"activity change, negative = cytotoxic",[18],8.44% [at 4.81 µM] (inactive)
same,"activity change, negative = cytotoxic",[6],-4.32% [at 4.84 µM] (inactive)
same,"activity change, negative = cytotoxic",[7],5.74% [at 4.84 µM] (inactive)
same,"activity change, negative = cytotoxic",[9],-8.08% [at 4.84 µM] (inactive)
same,"activity change, negative = cytotoxic",[10],9.52% [at 6.03 µM] (inactive)
same,"activity change, negative = cytotoxic",[11],9.4% [at 4.84 µM] (inactive)
same,"activity change, negative = cytotoxic",[12],0.999% [at 4.84 µM] (inactive)
same,"activity change, negative = cytotoxic",[14],2.61% [at 6 µM] (inactive)
CCCCCCCCCCCCCCCCCCO,outcome,[1],inactive
same,outcome,[2],inactive
same,outcome,[3],inactive
same,outcome,[4],inactive
same,outcome,[5],inactive
same,outcome,[18],inactive
same,outcome,[6],inactive
same,outcome,[7],inactive
same,outcome,[8],inactive
same,Potency,[9],inactive
same,outcome,[10],inactive
same,outcome,[11],inactive
same,outcome,[12],inactive
same,outcome,[13],inactive
same,outcome,[14],inactive
CN/C(=C\[N+](=O)[O-])NCCSCc1csc(CN(C)C)n1,outcome,[1],inactive
same,outcome,[2],inactive
same,outcome,[3],inactive
same,outcome,[5],inactive
same,outcome,[18],inactive
same,outcome,[6],inactive
same,outcome,[7],inactive
same,outcome,[8],inactive
same,Potency,[9],inactive
same,outcome,[10],inactive
same,outcome,[11],inactive
same,outcome,[12],inactive
same,outcome,[13],inactive
same,outcome,[14],inactive
